Assay outcomes from PubChem.
An excerpt weighted towards active compounds, which were near 11% of everything screened.
G9a block – qHTS Assay for Inhibitors of Histone Lysine Methyltransferase G9a; G9a H3K9 monomethylation, AlphaScreen, 2 h; Potency, µM (doses to about 102 µM), without a hit: top-dose activity, negative = inhibition, hits mostly inhibitors; hit rate 8.8% among 350,000; AID 504332, 2011; further: on the % scale 0 is the no-effect control and ±100 the full control effect; nearly all actives have a fitted effect of over 75% in size
Target sequence (Q96KQ7 913-1193 limits assumed): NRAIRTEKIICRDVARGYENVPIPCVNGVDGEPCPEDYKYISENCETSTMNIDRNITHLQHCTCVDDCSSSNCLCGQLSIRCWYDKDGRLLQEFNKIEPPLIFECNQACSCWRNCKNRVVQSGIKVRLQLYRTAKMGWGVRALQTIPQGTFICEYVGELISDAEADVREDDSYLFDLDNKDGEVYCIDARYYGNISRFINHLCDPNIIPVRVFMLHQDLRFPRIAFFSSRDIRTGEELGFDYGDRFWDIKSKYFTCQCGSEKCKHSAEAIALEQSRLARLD
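Quantitative HTS format: methyltransferase activity on a biotin-tagged H3K9 peptide is measured by AlphaScreen, using a rabbit anti-monomethyl-H3K9 antibody with streptavidin donor and anti-IgG acceptor beads. Final levels are 20 nM enzyme, 500 nM peptide, 20 uM SAM; 2 h RT.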
L3MBTL1 block – qHTS Assay for the Inhibitors of L3MBTL1. Lethal(3)malignant brain tumor-like protein 1 (Homo sapiens), Q9Y468. AlphaScreen L3MBTL1–H3K9me1 peptide binding. Potency, µM (top dose mostly 57.1 µM), inactives show at the highest dose activity, negative = inhibition, actives largely listed as inhibitors. hit rate 0.66% among 230,000; further: on the % scale 0 is the no-effect control and ±100 the full control effect; nearly all actives have a fitted effect of over 60% in size
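AlphaScreen assay: L3MBTL1 (50 nM final) was preincubated 30 min at room temperature with biotinylated H3(1-15)K9me1 peptide (75 nM final), then 30 min with library compounds; streptavidin donor and nickel chelate acceptor beads (10 ug/mL final) added, 30 min dark.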
JMJD2A Tudor inh – qHTS Assay for Inhibitors of JMJD2A-Tudor Domain; AlphaScreen JMJD2A-Tudor / H3K4me3 peptide binding; hit rate 4.4% among 390,000; Potency, µM (titrated, usually from 114 µM), inactives show at the top dose activity change, negative = inhibition, usual class: inhibitors; further: on the % scale 0 is the no-effect control and ±100 the full control effect; nearly all actives have a fitted effect of over 50% in size
HP1b chromo inh – HTS for Inhibitors of HP1-beta Chromodomain Interactions with Methylated Histone Tails. Chromobox protein homolog 1 (Homo sapiens), P83916. Potency, µM (titrated, usually from 114 µM), without a hit: top-dose activity change, negative = inhibition, most hits filed as inhibitors. AID 540317, 2011. hit rate 0.56% among 390,000. AlphaScreen HP1-beta / biotin-H3K9me3 peptide binding; further: nearly all actives have a fitted effect of over 70% in size
Target sequence (P83916 whole entry, looked up): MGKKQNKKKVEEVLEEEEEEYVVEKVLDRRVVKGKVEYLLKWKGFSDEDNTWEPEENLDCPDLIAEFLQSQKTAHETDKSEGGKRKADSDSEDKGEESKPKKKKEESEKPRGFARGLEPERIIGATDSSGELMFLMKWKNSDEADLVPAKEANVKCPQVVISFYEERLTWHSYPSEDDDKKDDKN
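Compound inhibition of the preformed complex between 50 nM HP1-beta and 50 nM biotinylated H3K9me3 peptide was read by AlphaScreen. Buffer was PBS pH 7.4 with 0.01% Tween-20. Incubations ran 30 min at room temperature, with 10 ug/mL donor/acceptor beads.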
BAZ2B block – qHTS Assay for Inhibitors of BAZ2B; AlphaScreen BAZ2B-H3K14Ac peptide displacement; hit rate 4.4% among 360,000; Potency, µM (titrated, usually from 114 µM), inactives show top-dose activity change, negative = inhibition, hits mostly inhibitors; Bromodomain adjacent to zinc finger domain protein 2B (Homo sapiens), Q9UIF8; further: on the % scale 0 is the no-effect control and ±100 the full control effect; nearly all actives have a fitted effect of over 60% in size
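AlphaScreen displacement: compounds (up to 110uM) incubated 30 min at room temperature with a preformed 50 nM BAZ2B/50 nM biotinylated H3K14Ac peptide complex in PBS pH 7.4 with Tween-20. Donor and acceptor beads at 10 ug/mL final added, 20 min light-protected before reading.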
* = called active by the depositor; ? = inconclusive; . = no result given; ! = repeats disagree; [ ] = another dose, or the depositor's remark. The call rests on the fitted dose curve; in most records, active means well fitted inhibition curve with a large enough effect; inconclusive means small, poorly fitted or top-dose-only effect; inactive means no such curve, though single readings can be large or run the other way. Potency means the concentration at half of the fitted maximal effect.

SMILES	G9a block	L3MBTL1 block	JMJD2A Tudor inh	HP1b chromo inh	BAZ2B block
O=C(CNCc1ccco1)Nc1ccc(Oc2ccccc2)cc1	14µM*	.	18µM*	7%	50µM*
NCCN1C(=O)S/C(=C\c2ccc3c(c2)OCO3)C1=O	45µM*	.	-6%	-8%	-17%
COc1ccc(C2c3[nH]c4ccccc4c3CCN2C(=O)c2cc3ncccn3n2)c(F)c1 (centres undefined)	20%[12.7 µM]	-18%	?	2%	32µM*
CNC(=O)c1ccc2nc(-c3ccco3)c(-c3ccco3)nc2c1	.	.	18µM*	18µM*	.
Cc1nnc(NC(=O)COc2ccc3c(C)cc(=O)oc3c2)s1	8.9µM*	.	-22%	6%	?
Cc1ccc(NC(=O)C2CCN(S(=O)(=O)c3ccccc3)CC2)cc1	?	9%	-2%	14%	-16%
CCCCNC(=O)/C=C/c1cccs1	19%[59 µM]	5%	10%[57.1 µM]	-10%	5%
CCc1ccc(OCC(=O)Nc2ccc(Cl)c(-c3nc4ncccc4o3)c2)cc1	-3%[59 µM]	.	-14%	39%	2%
NC(=O)[C@@H]1CCCNc2c(F)cc([N+](=O)[O-])cc2C(=O)N[C@@H](CO)C(=O)N[C@@H](Cc2ccc(O)cc2)C(=O)N1	?	0%	-27%	15%	-37%
COc1ccccc1CNC(=O)COC(=O)c1cccc(S(=O)(=O)N2CCOCC2)c1	13µM*	6%	-3%	13%	-1%
O=C(CCl)N1N=C(c2cccs2)CC1c1ccco1 (centres undefined)	?	-8%	-25%	4%	-16%
Cc1ccc(NC(=O)C2(C)Cc3ccccc3C(=O)O2)c(C)c1 (centres undefined)	7%[59 µM]	.	4%	31%	-2%
COc1ccccc1Nc1ccc(C(=O)NCc2cccs2)cn1	-6%	7%	-17%	37%	-4%
CCCCn1c(N)c(N(CC(C)C)C(=O)C2CC(=O)N(Cc3ccccc3)C2)c(=O)[nH]c1=O (centres undefined)	14µM*	-10%	-1%	31%	6%
COc1ccc(N2CCN(CC(=O)N3c4ccccc4CC3C)CC2)cc1 (centres undefined)	8.9µM*	.	2.8µM*	25µM*	35µM*
O=C(COC(=O)c1ccc(Br)cc1)Nc1ccccc1Br	12%	.	-4%	-3%	13%
Cc1ccn2c(-c3csc(NCc4ccccc4)n3)c(C)nc2c1	5µM*	-3%	56µM*	?	32µM*
COc1ccccc1NC(=O)CSc1ccc(-c2ccc(-n3cccn3)cc2)nn1	2%[0.501 µM]	-5%	-8%	15%	?
CC(=O)c1cccc(NC(=O)CCc2c(C)nc3nc(CN)nn3c2C)c1	16µM*	.	?	21%	50µM*
NC(=O)c1cc([N+](=O)[O-])ccc1N1CCN(Cc2ccccc2)CC1	.	-3%	-9%	16%	-8%
O=C(NCc1ccc(F)cc1Cl)c1ccc(CSCc2ccccc2Cl)o1	6%[59 µM]	.	-8%	52%	20%
CCCCc1c(C)nc2ccc(C)cc2c1SCCC(=O)O	-5%[59 µM]	12%	-15%	38%	-16%
CCCCN1C(=O)N(C)C2NC(=O)NC21 (centres undefined)	0%[12.7 µM]	.	-7%	27%	-23%
O=C1/C(=C/c2ccncc2)SC(=S)N1N1CCOCC1	-124%[59 µM]	.	-21%	-14%	-33%
CSc1nc2nc3c(cc2c(=O)n1-c1ccccc1C)CCCC3	7.1µM*	-6%	1%	34%	-16%
SMILES	G9a block	L3MBTL1 block	JMJD2A Tudor inh	HP1b chromo inh	BAZ2B block
O=[N+]([O-])c1ccc(N2CCN(Cc3ccc(Br)o3)CC2)cc1	?	-4%	22µM*	?	79µM*
CCN(Cc1ccccc1)c1ccc(/C=N/N=C(N)N)cc1	?	-11%	35µM*	?	?
CCn1nc(NS(=O)(=O)c2ccc([N+](=O)[O-])cc2)c2cc3ccccc3nc21	45µM*	.	-31%	32%	?
CC(Sc1nc(=O)cc(N)n1CCc1ccccc1)C(=O)Nc1ccccc1C#N (centres undefined)	-22%[59 µM]	.	-11%	33%	-24%
Cc1ccc2c(c1)c1c(c(=O)n(-c3ccccc3C)c(=O)n1Cc1cccc(F)c1)n2C	-25%[59 µM]	.	-13%	45%	-25%
COCCN1Cc2cc3cc(C)ccc3nc2SC1=Nc1ccc(OC)cc1	45µM*	-14%	-26%	28%	-34%
NC(C(=O)O)C(O)c1ccc(O)c(O)c1 (centres undefined)	1.1µM*	.	.	.	.
CC1(C)CC(=O)C2=C(C1)Nc1[nH]c(=S)[nH]c(=O)c1C2c1ccccc1 (centres undefined)	11µM*	-4%	45µM*	-3%	-35%
COc1cc(/C=C2\CC/C(=C\c3ccc(OCCO)c(OC)c3)C2=O)ccc1OCCO	45µM*	-3%	-18%	-2%	-21%
COC(=O)c1ccc(N2C(=O)CC(N(C)CCc3ccc(OC)c(OC)c3)C2=O)cc1 (centres undefined)	35µM*	0%	-8%	39%	1%
Cc1nnc(NC(=O)C23CC4CC(C)(CC(C)(C4)C2)C3)s1	.	.	3%	49%	.
COc1ccccc1N/C(N)=N/c1nc(CSc2ccc(C)cc2)cc(=O)[nH]1	0%	-3%	79µM*	-12%	-28%
O=C(NCc1ccccc1Cl)C1CCCN(C(=O)c2cnn(-c3ccc(F)cc3)c2-n2cccc2)C1 (centres undefined)	-32%[59 µM]	.	-18%	16%	?
CCn1c(CN2CCN(c3cccc(C)c3C)CC2)n[nH]c1=S	7.9µM*	-9%	-13%	25%	-8%
c1ccc2c(CN3CCOCC3)c3ccccc3c(CN3CCOCC3)c2c1	?	-4%	-17%	22%	-33%
Cc1cc(C)c2nc3nc(C)c(C)cc3c(N)c2c1	50µM*	-12%	-2%	12%	-24%
COc1ccc(-c2ccc(SCC(=O)NC3CCCCC3)nn2)cc1OC	-11%	.	-14%	9%	-13%
COc1ccccc1N1CCN(C(=O)c2cn(C)c3ccc(S(=O)(=O)N(C)C4CCCCC4)cc3c2=O)CC1	9%[59 µM]	.	4%	32%	.
CCCCn1c(-c2csc3c2CCCC3)n[nH]c1=S	?	.	40µM*	-5%	-31%
O=C(c1cc(-c2cccc(O)c2)on1)N1CCCC1	50µM*	.	-9%	10%	-1%
COc1cc(C2C(=O)N(C3CCCCC3)CC(=O)N2CCC2=CCCCC2)ccc1OC(C)C (centres undefined)	4%[59 µM]	.	-19%	29%	0%
